“And” between values parts separate entries of the source, which are not always exact repeats. Equal entries are not always repeated. Compounds without any hit were thinned out: in the full panel of roughly 83,000, 20% have a hit.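 The test compound was applied at a single concentration to cells in 96-well plates for 48 hours, and percent growth was recorded.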 Values without a mark were called inactive. The source made the active and inactive calls. The calls were made as follows: active = growth percent below 10; inactive = the rest.

This test deals with U251 CNS. Description: NCI-60 one-dose screen, 48 h (100 = growth as untreated, 0 = no growth, -100 = all killed). The conditions noted are these: 10 µM unless noted.
Take `CS(=O)(=O)c1ccc(-n2nc(C(=O)NCc3ccccc3)cc2-c2ccc(Cl)cc2)cc1`: the growth is 80.7%.
As for `CCCCCCCCc1cccc(CC(=O)Nc2ccc(C)cc2C(=O)O)c1`, the figure is 38.2% [25 µM]; as for `COc1ccc(-c2cc(C(=O)Oc3ccc(C=O)cc3OC)nn2-c2ccc(S(C)(=O)=O)cc2)cc1`, 101%.
As for `O=C(NN1C(=O)/C(=C/C=C/c2ccc([N+](=O)[O-])o2)SC1=S)c1ccncc1`, the growth is -91.2% (active).
Turning to `N#Cc1c(-c2ccc(F)cc2)nc(SCc2ccccc2)nc1N1CCNCC1`, the growth was -95.8% (active).
With `COc1ccc(/C=C/C(=O)c2ccc(OC)c(S(N)(=O)=O)c2)c(C(F)(F)F)c1`, the growth was -64.7% (active).
As for `COc1ccccc1Nc1nnc(-c2c[nH]c3ccccc23)o1`, the figure is 4.61% (active).
To `COc1ccc2c(c1)N=c1c-2cc2c(O)[nH]c(=S)n2c1=O` belongs 30.9%; to `CS(=O)(=O)Nc1cc(-c2ccc3ncnc(N4CCc5cc(F)c(Cl)cc54)c3c2)cnc1Cl`, 17.8%.
Turning to `CCC(=O)c1cc(C(=O)OC)c2ccc3c4ccccc4ccc3n12`, the growth was 21.9%.
`Cc1ccc(C(=O)Nc2cc(-n3cnc(F)c3)cc(C(F)(F)F)c2)cc1C#Cc1cnc2cccnn12`: the growth was 83.7%.
Consider `O=C(N=Nc1c(O)[nH]c2ccc(Cl)cc12)c1ccc2nc(-c3ccc(Cl)cc3)[nH]c2c1`, for which the growth was -88.3% (active).
As to `COc1cc(C=O)ccc1OC(=O)c1cc(-c2ccc(C)cc2)n(-c2ccc(S(C)(=O)=O)cc2)n1`, the growth was 100%.
To `Nc1nc2cc(-c3ccc4ncnc(NCc5ccccc5)c4c3)ccc2o1` belongs 9.55% (active); to `Cc1cccc(NCC(=O)N2CCN(c3ncnc4c3cnn4-c3ccccc3)CC2)c1`, 87.1%; to `Cn1cc(-c2cc(N)n3nc(-c4c[nH]c5ccccc45)cc3n2)c2cc(F)ccc21`, -39.4% (active).
In the case of `CCCCCCCCCc1ccc(C(=O)Nc2cc(C)ccc2C(=O)OC)cc1`, the growth was 112%.
For `NC1(c2ccc(-c3ccc4ncnc(NCc5ccccc5)c4c3)cn2)COC1`, the growth was 112% and 108%.
As for `CCCCNC(=S)Nc1ccc(OCc2nc3ccc(Cl)cc3[nH]2)cc1`, the growth was 23.7%.
Take `CCC1(OC(=O)c2ccccc2SSCCOC(=O)CCCCC2SCC3NC(=O)NC32)C(=O)OCc2c1cc1n(c2=O)Cc2cc3ccccc3nc2-1` (stereo not given): the growth was 36.2%.
As for `COc1ccc(/C=C/c2nc3ccccc3c(=O)n2CC(=O)Nc2ccccc2)cc1`, the figure is 16.3%; as for `CC[C@]12C=CCN3CC[C@@]4(c5ccc(OC)cc5N(C)[C@H]4[C@@](O)(C(=O)OC)[C@@H]1OC(=O)CCCC[P+](c1ccc(F)cc1)(c1ccc(F)cc1)c1ccc(F)cc1)[C@@H]32`, 13%.
To `COc1ccccc1NC(=O)N/N=C/c1c[nH]c2ccccc12` belongs 20%.
To `Cc1ccc(C2CC(c3ccc(NC(=O)Nc4ccccc4)cc3)=NN2c2ccc(S(C)(=O)=O)cc2)cc1` (stereo not given) belongs -63.5% (active); to `CC1=C(C)C(=O)C(NCCN2CCOCC2)=C(Br)C1=O`, 44.8%; to `CC(=O)C[n+]1cccc2c3ccccc3ccc21`, 59.9%.
With `Cc1nn(-c2ccccc2)c2nc(C)n(CC(=O)N/N=C/c3ccccc3O)c(=O)c12`, the growth is 28.7%.
To `O=C(CSc1nnc(-c2ccc(-c3nc4ccccc4[nH]3)cc2)o1)Nc1ccccc1` belongs -61% (active); to `Cc1cccc(-c2ccccc2Oc2ccc3nnc(Cl)n3n2)c1`, 94.6%; to `Oc1cncc(-c2ccc3ncnc(N4CCc5cc(F)c(Cl)cc54)c3c2)c1`, 39.1%.
For the molecule `CCOc1ccccc1[C@H]1C(C(=O)c2ccc(Cl)cc2)C2(N[C@@H]1c1ccccc1)C(=O)Nc1ccc(Br)cc12` (stereo not given in full), the growth was 0.419% (active).
As for `Cc1ccc2c(c1)/C(=C/C(=O)c1cc3ccccc3oc1=O)C(=O)N2`, the figure is 73.9%.
For the molecule `Cc1ccc(C(=O)C[n+]2cccc3c4ccccc4ccc32)cc1`, the growth was 17.8%.
As for `COC(=O)CSC1=C(C)C(=O)C(OC)=C(OC)C1=O`, the growth was 98.1%.
In the case of `CCCCCCCCc1ccc(C(=O)Nc2ccc(C)c(OP(=O)(O)O)c2)cc1`, the growth is 92%.

For the origin of these results see PubChem BioAssay (NCI).
